Measurements: the supplement of paper PMC10933113
Counter-ions that a name gives are not always drawn. ± gives the uncertainty stated by the source.

tested on: KeratinoSens (HaCaT ARE-luciferase) cells; test: Nrf2/ARE luciferase activation call in qHTS KeratinoSens assay (1 = active, 0 = inactive); details: not given;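 active = curve rank above 3; inactive = curve rank 0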

With `CCCC[n+]1ccccc1C.O=S(=O)([O-])C(F)(F)F` the “Nrf2/ARE luciferase activation call” value was “not active ARE inducer (skin sensitizer alert) (inactive)”.
For `CCC(C(=O)OCCOCCN(CC)CC)c1ccccc1.O=C(O)CC(O)(CC(=O)O)C(=O)O` (centres undefined), the “Nrf2/ARE luciferase activation call” value was “not active ARE inducer (skin sensitizer alert) (inactive)”.
`CCOCCn1c(N2CCCN(C)CC2)nc2ccccc21.O=C(O)/C=C/C(=O)O.O=C(O)/C=C/C(=O)O` was tested, and the “Nrf2/ARE luciferase activation call” value was “not active ARE inducer (skin sensitizer alert) (inactive)”.
In the case of `CCOC(=O)Nc1ccc(NCc2ccc(F)cc2)nc1N.O=C(O)/C=C\C(=O)O`, the “Nrf2/ARE luciferase activation call” value is reported as “not active ARE inducer (skin sensitizer alert) (inactive)”.
In the case of `CCCC[n+]1ccc(C)cc1.O=S(=O)([O-])C(F)(F)F`, the “Nrf2/ARE luciferase activation call” value is reported as “not active ARE inducer (skin sensitizer alert) (inactive)”.
With `C[C@@H](C1=C(CCN(C)C)Cc2ccccc21)c1ccccn1.O=C(O)/C=C\C(=O)O` the “Nrf2/ARE luciferase activation call” value was “not active ARE inducer (skin sensitizer alert) (inactive)”.
In the case of `CC(C)(C)NC[C@H](O)COc1nsnc1N1CCOCC1.O=C(O)/C=C\C(=O)O`, the “Nrf2/ARE luciferase activation call” value is reported as “not active ARE inducer (skin sensitizer alert) (inactive)”.

tested on: THP-1; test: CD86 surface expression induction over DMSO control (% over DMSO); higher = stronger dendritic cell activation; details: exposure time: 24 h
Method: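 hCLAT-like CD54 and CD86 surface expression on THP1 cells after 24 h exposure at a single concentration (highest non-cytotoxic concentration, or 100-200 µM if not cytotoxic). Flow cytometry (iQue) was run on 5,000 live cells.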

Going from `CNc1ccc(O)cc1` [4-(Methylamino)phenol Sulfate] (10 µM) to `Oc1ccc(/C=C/c2cc(O)cc(O)c2)cc1` [Resveratrol] (100 µM), the “CD86 surface expression induction” value falls from 37.1 ± 4.6 to -3.05 ± 3.9.

`Nc1ccc2cc3ccccc3cc2c1` [2-Aminoanthracene] (200 µM) and `c1ccc2cc3c(ccc4ccccc43)cc2c1` [Benz(a)anthracene] (200 µM) are within error of each other in “CD86 surface expression induction” value: -10.7 ± 9.7 for the first, -20.1 ± 26 for the second.

`c1ccc(-c2ccccn2)nc1` [2,2'-Dipyridyl] (200 µM) and `c1ccc2[nH]c(-c3cscn3)nc2c1` [Thiabendazole] (100 µM) are within error of each other in “CD86 surface expression induction” value: 0.3 ± 28 for the first, 6.44 ± 20 for the second.

`Cc1cccc(N(C)C(=S)Oc2ccc3c(c2)C2CCC3C2)c1` (centres undefined) [Tolciclate] (100 µM) and `COc1ccc(-c2cc(=S)ss2)cc1` [Anethole trithione] (100 µM) are within error of each other in “CD86 surface expression induction” value: -1.12 ± 6 for the first, -4.63 ± 2.6 for the second.

First: O=C(CCCCCCC(=O)Nc1ccccc1)NO [Vorinostat (SAHA)] (100 µM)
Second: CCCCCCCCCCCCCCCC[N+](C)(C)Cc1ccccc1 [Benzylhexadecyldimethylammonium chloride] (10 µM)
The “CD86 surface expression induction” value of the first is lower: 5.02 ± 4 for the first, 57.5 ± 17 for the second.

First: Sc1nc2ccccc2s1 [2-Mercaptobenzothiazole] (100 µM)
Second: COC(=O)Nc1nc2cc([S+]([O-])c3ccccc3)ccc2[nH]1 (centres undefined) [Oxfendazole] (100 µM)
The “CD86 surface expression induction” value of the first is lower: -1.26 ± 3.2 for the first, 13.3 ± 2.3 for the second.

Compared with `C=CC(C)(CCC=C(C)C)OC(=O)CC(C)C` (centres undefined) [Linalyl isovalerate] (200 µM), `CC(C)CC(NC(=O)OCC1c2ccccc2-c2ccccc21)C(=O)O` (stereo in doubt) [N-(9-Fluorenylmethoxycarbonyl)-L-leucine] (100 µM) is lower in “CD86 surface expression induction” value: 4.35 ± 0.78 for the first, -11.4 ± 2.7 for the second.

`NC(=O)N/N=C/c1ccc([N+](=O)[O-])o1` [Nitrofurazone] (200 µM) and `O=C(N/N=C/c1ccccc1O)c1ccncc1` [Salinazid] (10 µM) are within error of each other in “CD86 surface expression induction” value: 5.94 ± 3.7 for the first, 7.77 ± 2.8 for the second.

`CCCCCCC(C)O` (centres undefined) [2-Octanol] (200 µM) and `CCCCCCCCCCCCO` [1-Dodecanol] (100 µM) are within error of each other in “CD86 surface expression induction” value: 0.56 ± 6.7 for the first, 21.8 ± 27 for the second.

`O=[N+]([O-])c1cc(N(CCO)CCO)ccc1NCCO` (200 µM) and `Cc1ccc(N)cc1O` [5-Amino-2-methylphenol] (200 µM) are within error of each other in “CD86 surface expression induction” value: -7.47 ± 11 for the first, -0.96 ± 6.3 for the second.

Compared with `N=C1C=CC(=C(c2ccc(N)cc2)c2ccc(N)cc2)C=C1` [C.I. Basic Red 9 monohydrochloride] (10 µM), `O=c1cc(-c2ccccc2)oc2ccccc12` [Flavone] (200 µM) is higher in “CD86 surface expression induction” value: -3.84 ± 5 for the first, 16.4 ± 4.7 for the second.

`Cc1cc(C2(c3cc(C)c(O)cc3C)OS(=O)(=O)c3ccccc32)c(C)cc1O` [p-Xylenol blue] (200 µM) and `Cc1c(C)n(CCN(C)C)c2ccc(C(=O)OCCN(C)C)cc12` [Amindocate] (100 µM) are within error of each other in “CD86 surface expression induction” value: 2.3 ± 1.9 for the first, 1.11 ± 2.2 for the second.

Compared with `CO[C@@]12[C@H](COC(N)=O)C3=C(C(=O)C(C)=C(N)C3=O)N1C[C@@H]1N[C@@H]12` [Mitomycin C] (100 µM), `CC(C(=O)O)c1ccc(/C=C2\CCCCC2=O)cc1` (centres undefined) [Pelubiprofen] (100 µM) is lower in “CD86 surface expression induction” value: 60.5 ± 16 for the first, -4.77 ± 4.1 for the second.

With `Nc1cc(Cl)c(O)c(Cl)c1` [4-Amino-2,6-dichlorophenol] (100 µM) the “CD86 surface expression induction” value was -14.4 ± 29.
